SUMO HTRF inh – inhibitors of in vitro SUMOylation cascade, primary screen, biochemical, HTRF, uHTS. inhibition, % at 35 µM. SUMO-conjugating enzyme UBC9 (Homo sapiens), P63279. HTRF SUMOylation assay, SAE1/SAE2 + UBC9. 0.36% of 290,000 active; in the data active = inhibition above about 50%, passing the limit was not always enough
UBC13 inh – UBC13 polyubiquitin chain formation inhibitors, primary screen, biochemical, TR-FRET, uHTS. Ubiquitin-conjugating enzyme E2 N (Homo sapiens), P61088. inhibition, % at 20 µM. 0.47% of 330,000 active; in the data active = inhibition above about 45%, passing the limit was not always enough
Target sequence (P61088 whole entry, looked up): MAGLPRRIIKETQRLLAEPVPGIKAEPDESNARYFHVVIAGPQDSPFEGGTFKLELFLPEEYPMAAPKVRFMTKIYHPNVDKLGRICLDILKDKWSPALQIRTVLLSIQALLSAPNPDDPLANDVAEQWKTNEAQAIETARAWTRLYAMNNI
HGIII-sPLA2 inh – human group III sPLA2 inhibitors, primary screen, biochemical, QFRET, BODIPY PC-A2 liposome substrate; Group 3 secretory phospholipase A2 (Homo sapiens), Q9NZ20; QFRET BODIPY PC-A2 liposome hydrolysis, fluorescence; inhibition, % at 12.2 µM; 0.56% of 370,000 active;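 active = inhibition above mean plus 3 SD of compounds lying within the high and low control bounds, cut at about 19% in these data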
Target sequence (Q9NZ20 whole entry, looked up): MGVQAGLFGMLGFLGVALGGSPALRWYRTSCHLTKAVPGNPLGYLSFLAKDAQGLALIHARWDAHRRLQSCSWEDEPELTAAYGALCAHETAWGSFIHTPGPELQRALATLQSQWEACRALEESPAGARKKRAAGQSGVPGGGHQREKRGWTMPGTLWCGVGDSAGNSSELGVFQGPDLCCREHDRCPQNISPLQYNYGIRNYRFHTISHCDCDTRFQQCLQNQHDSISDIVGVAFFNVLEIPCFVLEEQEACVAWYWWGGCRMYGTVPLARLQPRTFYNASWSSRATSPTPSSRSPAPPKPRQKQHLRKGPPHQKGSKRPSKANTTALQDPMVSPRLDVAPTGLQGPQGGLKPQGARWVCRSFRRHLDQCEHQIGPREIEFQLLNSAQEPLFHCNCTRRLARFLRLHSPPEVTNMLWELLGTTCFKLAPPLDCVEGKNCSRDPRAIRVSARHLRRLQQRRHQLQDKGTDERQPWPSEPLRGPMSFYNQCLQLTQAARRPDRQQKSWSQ
NR3A LBD binder – binders of NR3A ligand-binding domain, primary screen, biophysical, differential scanning fluorimetry, uHTS. AID 1259313, 2017. Glutamate receptor ionotropic, NMDA 3A (GRIN3A) ligand-binding domain. NR3A LBD differential scanning fluorimetry, Tm shift; 0% = protein alone, 100% = glycine-bound protein. 2.5% of 340,000 active. Tm shift relative to glycine control, % at 25 µM;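 active = melting temperature shift of at least 10% of the positive control shift, at one fixed dose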
Large screens that a line does not name were inactive. Compounds with a hit are over-represented: about 3.3% of the library has one in this group of screens.

COc1ccc(C(=O)OCCCN(C)C2CN(Cc3cn(Cc4ccccc4F)nn3)S(=O)(=O)C2)cc1OC (configuration not stated)	none (no result: SUMO HTRF inh, UBC13 inh, NR3A LBD binder)
Cc1ccc(N(CC(=O)Nc2ccc(F)c(Cl)c2)S(=O)(=O)c2c(C)noc2C)cc1	NR3A LBD binder 11
COc1cccc(-c2ccc(CC[C@H]3O[C@H]4CC[C@@H](CO)O[C@H]4C[C@H]3NS(C)(=O)=O)cc2)c1	none (no result: SUMO HTRF inh, UBC13 inh, NR3A LBD binder)
Cc1ccc(-c2ccnc(=S)[nH]2)cc1	NR3A LBD binder 10
Cc1ccc(C)c(N(CC(=O)Nc2ccc(-c3nc4ccc(C)cc4s3)cc2)S(C)(=O)=O)c1	NR3A LBD binder 23
Cc1cc(Cl)ccc1N=c1ssnc1Cl	NR3A LBD binder 24.2
Cc1cccc(CSc2nc3c(c(-c4cccs4)c2C#N)CN(C)CC3)c1	none
COc1ccc(-c2csc(NC(=O)CSc3nc4ccccc4c(=O)[nH]3)n2)cc1	NR3A LBD binder 21
O=C(Cc1c[nH]c2ccccc12)N/N=C/c1ccc(F)cc1	none
COc1ccc(NC(=O)CSc2nnc(C3CCCCC3)n2N)c(OC)c1	none
Cc1cc(C)c(NS(=O)(=O)c2ccc(NC(=O)c3cccs3)cc2)c(C)c1	NR3A LBD binder 25
COc1ccc(N=C2NC(=O)/C(=C\C=C\c3ccco3)S2)cc1	SUMO HTRF inh 84.8
O=C(NCc1ccccc1)O[C@H]1CC[C@@]23CCCN2C(=O)CCC[C@H]3C1	none (no result: SUMO HTRF inh, UBC13 inh, NR3A LBD binder)
CN(CC(=O)Nc1ccccc1Oc1ccccc1)Cc1ccccc1F	none
O=C(Nc1ccc(N=Nc2ccccc2)cc1)c1ccccc1Cl	NR3A LBD binder 14.6
CC(C)C[C@@H]1COc2cccc(N3CCSCC3)c2S(=O)(=O)N1C	none (no result: SUMO HTRF inh, UBC13 inh, NR3A LBD binder)
O=[N+]([O-])c1nn(-c2ccc3c(c2)OCCO3)n(O)c1=NCc1ccc(F)cc1Cl	none
Fc1cc2[nH]c(=S)[nH]c2cc1Cl	NR3A LBD binder 32
O=C(Nc1cc(Br)ccc1O)c1cnn2c(C(F)F)cc(C3CC3)nc12	NR3A LBD binder 14
CCCCN(C)c1nc(C)nc2c1nnn2Cc1ccccc1	none (no result: SUMO HTRF inh, UBC13 inh, NR3A LBD binder)
CCOc1ccc(S(=O)(=O)Nc2cccc(N(C)S(C)(=O)=O)c2)cc1	none
CCCOc1ccc(/C=C/C(=O)Nc2ccc([N+](=O)[O-])cc2)cc1	NR3A LBD binder 27
C/C(=N\Nc1ccc([N+](=O)[O-])cc1)c1cc2ccccc2o1	NR3A LBD binder 27
CC(C)(C)c1ccc(NC(=O)Nc2ccc(F)cc2)cc1	NR3A LBD binder 14
O=C(CC(=O)c1ccccc1O)c1cccc(F)c1	NR3A LBD binder 23 (no result: HGIII-sPLA2 inh)
O=C(COC(=O)COc1ccccc1)Nc1cccc([N+](=O)[O-])c1	none
CC(=O)c1cc(-c2ccc(Oc3ccccc3)cc2)c(=O)n2c1CCC2	none (no result: SUMO HTRF inh, UBC13 inh, NR3A LBD binder)
CCOC(=O)[C@H]1[C@H]2COc3cc(OC)ccc3[C@@H]2N2C(=O)c3ccc(F)cc3NC(=O)[C@@]12C	none (no result: SUMO HTRF inh)
Oc1ccc(N=Nc2n[nH]c(-c3ccc(Br)cc3)n2)cc1	NR3A LBD binder 27 (no result: UBC13 inh)
C[C@H]1COc2cc(Br)ccc2S(=O)(=O)N1Cc1cn(CCC2OCCCO2)nn1	none (no result: SUMO HTRF inh, UBC13 inh, NR3A LBD binder)
O=C(COC(=O)Cc1ccccc1F)Nc1ccc2[nH]c(=O)[nH]c2c1	none (no result: SUMO HTRF inh)
COC(=O)c1ccc(N/N=C/c2cc([N+](=O)[O-])cc(OC)c2O)cc1	NR3A LBD binder 30
COc1ccc2c(Cl)c(C(N)=O)sc2c1	NR3A LBD binder 34.0
CC(C)(C)c1ccc(OCC(=O)N2CCCCCC2)c(Br)c1	none
Clc1cccc(Nc2ncnc3c2cnn3-c2ccccc2)c1	none
Cn1cc(/C=C2\SC(=S)N(NC(=O)c3cccc(Cl)c3)C2=O)c2ccccc21	NR3A LBD binder 19.6 (no result: UBC13 inh)
COc1ccc(NC(=O)c2cccc3ccccc23)cc1	NR3A LBD binder 22
COC(=O)[C@]12C[C@H](CC(=O)NCc3ccccc3)C(=O)N(Cc3ccc4c(c3)OCO4)C1=C[C@H](C(C)C)O[C@@H]2C1CC1	none (no result: SUMO HTRF inh, UBC13 inh, NR3A LBD binder)
O=C(Nc1ccc(Cl)cc1)c1ccc(S(=O)(=O)N2CCOCC2)cc1	NR3A LBD binder 15
C[C@H]1[C@@H](O)CC[C@@]23CCCN2C(=O)CCC[C@@H]13	none (no result: SUMO HTRF inh, UBC13 inh, NR3A LBD binder)
O=C(Nc1ccccc1)OCCOc1ccccc1Br	none
COc1cc(/C=N/NC(=O)c2ccc3nc[nH]c3c2)ccc1O	NR3A LBD binder 26
COc1cc2c(cc1NC(=O)c1cccc([N+](=O)[O-])c1)oc1ccccc12	none
Cc1ccc(C(=O)Nc2cccc(C(=O)NCc3ccccc3)c2)o1	none
CN(C)CCN(C(=O)c1ccc2ccccc2c1)c1nc2cc3c(cc2s1)OCCO3	NR3A LBD binder 13
Cc1ccc(C)c(NC(=O)C2CCCN2S(=O)(=O)c2cccc3cccnc23)c1 (configuration not stated)	none (no result: SUMO HTRF inh, UBC13 inh, NR3A LBD binder)
CS(=O)(=O)c1nc(-c2ccc(Br)cc2)cs1	none (no result: SUMO HTRF inh, UBC13 inh, NR3A LBD binder)
Cc1ccc(NC(=O)Nc2ccno2)cc1	SUMO HTRF inh 72
Cc1oc2c(c1C(=O)c1ccccc1)C(=O)C(=O)c1ccccc1-2	SUMO HTRF inh 93
O=C(CNC(=O)c1ccc([N+](=O)[O-])cc1)N/N=C/c1c[nH]c2ccccc12	none
CCOc1ccc(C(=O)OCC(=O)NC(C)C)cc1	none
Cc1ccc(O)c(-c2cc(-c3cccc(F)c3)n[nH]2)c1	UBC13 inh inconclusive, NR3A LBD binder 12
COC(=O)[C@]12C[C@H](CC(=O)NCc3ccc(C)o3)C(=O)N(Cc3ccco3)C1=C[C@H](C(C)C)O[C@@H]2C1CC1	none (no result: SUMO HTRF inh, UBC13 inh, NR3A LBD binder)
O=C(CSc1nnc(-c2ccccn2)n1-c1ccccc1)c1ccc(F)cc1	none (no result: SUMO HTRF inh, UBC13 inh, NR3A LBD binder)
